# Screening results deposited in PubChem BioAssay by National Center for Advancing Translational Sciences (NCATS).
# Sampled rows, rich in hits. Any-hit rate of the full collection: about 18%.
# TDP1 inh – inhibitors of human tyrosyl-DNA phosphodiesterase TDP1; recombinant TDP1, AlphaScreen DNA substrate cleavage; Potency, µM (titrated, usually from 130 µM), usual class: inhibitors; Q9NUW8; AID 485290; actives 0.28% (n = 350,000); note: nearly all actives have a fitted effect of over 40% in size
#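 Compounds were preincubated with Tdp1 (1 nM final) for 15 min at room temperature before substrate (15 nM final) started a 5 min reaction; beads (10 ug/ml final) were then added for 10 min before AlphaScreen detection.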
# DT40 TDP1 CPT – growth inhibition of DT40 Tdp1-/-;hTDP1 cells with camptothecin (screen for TDP1 inhibitors); chicken DT40 Tdp1-/-;hTDP1 cells + 20 nM CPT, ATP luminescence, 48 h; Potency, µM (doses to about 46.2 µM), most hits filed as inhibitors; actives 12% (n = 420,000); AID 686979; note: nearly all actives have a fitted effect of over 55% in size
#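 Cell growth measured by CellTiter-Glo luminescence after a minimum 48 h, 37 C compound exposure with 20 nM CPT in Tdp1-knockout DT40 cells stably expressing hTDP1, seeded 400/well; qHTS titration format.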
# TDP1 cell noCPT – qHTS for Inhibitors of human tyrosyl-DNA phosphodiesterase 1 (TDP1): qHTS in cells in absence of CPT. DT40 Tdp1-/- hTDP1 cells, no CPT, ATP luminescence, 48 h. Potency, µM (titrated, usually from 46.2 µM), actives largely listed as inhibitors. actives 15% (n = 420,000); note: nearly all actives have a fitted effect of over 55% in size
#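 Compound effects on proliferation are scored in DT40 Tdp1-/-;hTDP1 cells in the absence of CPT. ATP levels (CellTiter-Glo luminescence) are recorded after a ≥48 hr, 37 °C incubation.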
# VDR inh – blocks the human vitamin D receptor; P11473; actives 0.93% (n = 400,000); Potency, µM, most hits filed as inhibitors; VDR-SRC2-3 peptide fluorescence polarization, 2 h
#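 Fluorescence polarization assay measuring small-molecule disruption of VDR binding to the coregulator peptide SRC2-3. Compounds were pin-transferred (23 nl) into the reagent mix and incubated 2 h at room temperature before reading.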
# PLK1 PBD block – PLK1 (human) polo-box domain binding inhibition; Potency, µM, actives largely listed as inhibitors; Plk1 PBD binding of FITC phosphopeptide, fluorescence polarization; actives 2.8% (n = 360,000); P53350; note: series mostly up to about 57 µM; nearly all actives have a fitted effect of over 65% in size
# Target sequence (P53350 whole entry, looked up, the tested form may be a part): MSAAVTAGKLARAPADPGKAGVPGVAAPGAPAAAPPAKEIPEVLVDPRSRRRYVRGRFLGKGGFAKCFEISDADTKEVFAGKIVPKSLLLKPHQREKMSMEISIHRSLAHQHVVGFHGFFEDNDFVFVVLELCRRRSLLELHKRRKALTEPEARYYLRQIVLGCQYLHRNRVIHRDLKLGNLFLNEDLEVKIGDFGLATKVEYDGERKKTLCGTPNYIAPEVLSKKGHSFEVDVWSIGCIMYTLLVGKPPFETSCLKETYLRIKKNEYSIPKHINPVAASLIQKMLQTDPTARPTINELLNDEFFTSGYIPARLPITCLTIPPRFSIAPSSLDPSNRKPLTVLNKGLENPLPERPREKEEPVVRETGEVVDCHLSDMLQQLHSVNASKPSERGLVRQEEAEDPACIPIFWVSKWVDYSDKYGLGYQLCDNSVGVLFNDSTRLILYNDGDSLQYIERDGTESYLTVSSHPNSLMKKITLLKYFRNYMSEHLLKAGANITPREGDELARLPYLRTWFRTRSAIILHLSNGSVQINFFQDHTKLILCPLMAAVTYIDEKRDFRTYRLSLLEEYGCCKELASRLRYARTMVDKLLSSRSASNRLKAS
# KAT2A inh – inhibitors of human GCN5L2 histone acetyltransferase | Potency, µM (top dose mostly 58.9 µM), most hits filed as inhibitors | actives 0.21% (n = 390,000) | GCN5L2 HAT assay, ThioGlo1 CoA-SH fluorescence | Q92830
#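 Fluorescence readout, Ex340nm/Em540nm: ThioGlo1 (50uM final) reacts with free CoA thiol released as 20nM GCN5L2 acetylates H3(1-25) peptide (75uM) using acetyl-CoA (70uM). Compound and enzyme sat 15 min beforehand; 20 min room-temperature reaction.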
# Numbers stand for hits; 0 = inactive; ? = inconclusive; - = no result shown; ! = not confirmed by another sample; [ ] = another dose, or the depositor's remark. Calls come from the whole dose curve; as a rule, active = well fitted curve in the direction sought with a large enough effect; inconclusive = small, poorly fitted or top-dose-only effect, or another doubt; inactive = no such curve, though single readings can be large; an effect the other way counts as inactive or inconclusive.
SMILES,TDP1 inh,DT40 TDP1 CPT,TDP1 cell noCPT,VDR inh,PLK1 PBD block,KAT2A inh
CCOc1ccc2nc(NC(=O)c3cccn(Cc4ccc(C)cc4)c3=O)sc2c1,0,0,0,0,-,0
COc1ccc(C(=O)CC2(CC(=O)c3ccc(OC)cc3)C(=O)N(C)C(=O)N(C)C2=O)cc1,0,0,0,0,0,0[0.501 µM]
COc1ccc(/C=N\NC(=O)c2cccc(F)c2)cc1COc1ccccc1,-,0.82µM,0.651µM,0,0,-
O=C(NC(=O)N1CCC2(CC1)OCCO2)c1ccc(Cl)cc1,0,0,0,0,0,0
C[C@@]12CC[C@@H](c3cc4c(cc3C1)OCO4)N2c1ccccc1,-,?,?,-,0,-
COP(=S)(OC)SCn1nnc2ccccc2c1=O,0,?,23µM,22µM,8.4µM,40µM
Cc1ccccc1N1CCN(C2CCCN(C(=O)COc3ccccc3)C2)CC1 (stereo not given),0,26µM,21µM,0,0,?
CCOc1cc2c(cc1OCC)-n1cccc1C(c1ccccc1OC)NC2 (stereo not given),-,?,26µM,0,0,0
c1ccc(CN2CCC3(CCc4ccccc43)CC2)cc1,0,23.7µM,?,0,-,0
Cc1cccc(Cc2cnc(NC(=O)c3ccc4c(c3)CC(c3ccccc3)OC4=O)s2)c1 (stereo not given),0,26µM,21µM,0,-,0
Nc1cccc2ccccc12,0,-,-,-,-,-
CCOC(=O)CCCc1cc[c]([Sb](=[O])([OH])[OH])cc1,0.251µM,0,0,?,-,-
CC(C(=O)O)c1ccc(C(=O)c2cccs2)cc1 (stereo not given),0,0,0,0,0,0
CN1CSC(=S)N(C)C1,0,6.51µM,4.61µM,0,?,-
CN1C(=O)C(=Cc2cn(CC(=O)N3CCCC3)c3ccccc23)C(=O)N(C)C1=O,0,0,0,0,27µM,0
O=C(Nc1ccccc1)N1CCCC2(CCN(C(=O)Oc3ccccc3)CC2)C1,-,0,?,0,-,0
COc1ccc(NC(=O)c2cn(CCC#N)nc2-c2ccc(OC)c(OC)c2)cc1,0,0,0,0,0,0
CC(=O)O[C@H]1C(=O)[C@@]2(C)C([C@H](OC(=O)c3ccccc3)[C@]3(O)C[C@H](O)C(C)=C1C3(C)C)[C@]1(OC(C)=O)CO[C@@H]1C[C@H]2O (stereo not given in full),-,7.3µM,5.8µM,0,0,0
COP(N)(=O)SC (stereo not given),0,0,0,0,-,0
COc1ccc(CNC(=O)Cn2c(=O)nc(-c3ccccc3F)c3cc(Cl)ccc32)cc1,0,1.5µM,2.1µM,0,-,0
O=C1CC=C2C3CC4N(CCC45c4ccccc4N1C25)CC3=CCO (stereo not given),-,0,0,0,0,-
COC(=O)C1=C(c2cccc(OCc3ccccc3)c2)C[C@@H]2CC[C@H]1N2C(=O)NCCOc1ccccc1Cl,0,?,23.1µM,0,0,?
CC(C)[C@]12O[C@H]1[C@@H]1O[C@]13[C@]1(O[C@H]1C[C@H]1C4=C(CC[C@@]13C)C(=O)OC4)[C@@H]2O,0,0.12µM,0.15µM,0,-,0
Cc1cccc(-n2c(CC3C(=O)Nc4ccc(C)cc43)nc3ccccc3c2=O)c1 (stereo not given),0,?,21µM,0,-,0
CCCCCn1c(=O)c(C(=O)Nc2cnccn2)c(O)c2ccccc21,0,4.11µM,2.91µM,0,21.2µM,0
SMILES,TDP1 inh,DT40 TDP1 CPT,TDP1 cell noCPT,VDR inh,PLK1 PBD block,KAT2A inh
c1ccc(N2CC[C@@]3(CCCNC3)C2)cc1,-,?,?,50.1µM,-,0
COC(=O)C1=C(c2ccc(-c3ccccc3)c(F)c2)C[C@@H]2CC[C@H]1N2C(=O)N1CCC(C)CC1,0,7.3µM,4.6µM,0,0,0
Cc1ccc(/C=C/C(=O)C2C(=O)c3ccccc3C2=O)cc1,0,16µM,?,0,?,0
CCN(CC)CCN1C(=O)CN=C(c2ccccc2F)c2cc(Cl)ccc21,0,?,26.6µM,?,-,0
Cn1c(O)c(C(=NCCc2c[nH]c3ccccc23)c2ccccc2)c(=O)n(C)c1=O,0,0,?,0,0,0
O=C(Oc1ccccc1)N1CCC2(CC1)CCN(C(c1ccccc1)c1ccccc1)CC2,-,0,0,0,-,0
COc1ccc(C(=O)C2CN(C)CC2c2ccc(Cl)cc2)cc1 (stereo not given),0,18.4µM,?,0,0,0
CC(O)C1C=CC=CC(=O)OC2CC3OC4C5OC5(C)C(O)CC4(COC(=O)C(O)C(C)CCO1)C2(C)C31CO1 (stereo not given),-,0.13µM,0.15µM,0,0,-
CC[N+](CC)(CC)CCOC(=O)C(C1CCCC1)C1CCCC1,-,?,11µM,-,-,-
CC(=O)N1CCN(c2ccc(OC[C@@H]3CO[C@@](Cn4ccnc4)(c4ccc(Cl)cc4Cl)O3)cc2)CC1,0[21 µM],16µM,16µM,0,-,0
O=C1CN=C(c2ccccc2)c2cc(Cl)ccc2N1Cc1ccc(Cl)cc1,0,?,14.6µM,0,-,0
CCn1c(O)c(C=NCc2cccs2)c(=O)[nH]c1=O,0,?,29.1µM,?,15µM,0
COC(=O)C1=C(c2ccc(-c3ccccc3)c(F)c2)C[C@@H]2CC[C@H]1N2C(=O)N1CCCC1,0,1.6µM,1.2µM,?,0,0
CN(C)CC(C(=O)Cc1ccccc1)c1ccccc1 (stereo not given),-,0.92µM,0.65µM,35µM,0,-
CCC(=O)OC1(c2ccccc2)CCN(C)CC1,-,0,0,-,-,-
BrCCBr,0,-,-,-,-,-
Cn1c(O)c(C(=N)COc2cccc(Cl)c2)c(=O)n(C)c1=O,0,0,0,0,0,0
C[C@H](NC(=O)N1C[C@H]2C[C@@H](C1)c1cccc(=O)n1C2)C(=O)Nc1cccc(F)c1,-,0,0,0,0,0
CN(C)S(=O)(=O)c1ccc(C(=O)NNc2nc(-c3ccccc3)c3cc(Br)ccc3n2)cc1,0,?,?,0,0,0
CC(C)(C)c1o[nH]c(=O)c1C[C@H](N)C(=O)O,0,0,0,0,-,0[0.501 µM]
COc1cc2c(cc1/C=C/[N+](=O)[O-])OCO2,0,5.8µM,2.3µM,25µM,?,0
CC(=O)O[C@H]1[C@H]2[C@@H](OC(=O)Cc3ccccc3)[C@@H](C)C[C@]2(OC(C)=O)C(=O)/C(C)=C/[C@@H]2[C@H](CC[C@@]13CO3)C2(C)C,0,-,-,0,-,0
Cc1cccc(C(C)c2cnc[nH]2)c1C (stereo not given),-,27µM,?,-,-,-
